Consider 14 molecules from PubChem BioAssay (EPA / NIEHS).

Each structure is given as a SMILES string. Inconclusive results are not listed. The source made the active and inactive calls. How the source made its calls, unless noted: active means hit-call score of the fitted dose curve at least 0.9, where 1 is the maximum; inconclusive means response in the unintended direction; inactive means score below 0.9.

For assay [1], the target named is rat Opioid Receptor, Non-selective Binding, Oprm1 (gene 25601) (UniProt P33535). Kind of assay: NVS_GPCR_rOpiate_NonSelective: NovaScreen (NVS) G Protein-Coupled Receptor Assay for rat Opioid Receptor, Non-selective Binding (AID 2283318). The method, boiled down:
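Filter-based radioligand displacement using rat forebrain membrane preparations, measured 1.5 h post-dosing. Single-concentration duplicate screen at 25 uM, follow-up in concentration series; activity taken as signal loss relative to DMSO.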

The nature of assay [2]: NVS_IC_rCaBTZCHL: NovaScreen (NVS) Ion Channel Assay for Calcium Channel, Type L, Benzothiazepine Site (CaBTZCHL) (AID 2283337). The method, boiled down: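 Rat cortical membrane preparation incubated 1.5 h with compound and benzothiazepine-site radioligand; loss of filter-bound counts versus DMSO marks displacement. Initial duplicate testing at 25 uM, actives followed up in concentration series.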

Assay [3] addresses rat Glutamate, AMPA Site (AMPA), Gria1 (gene 50592) (UniProt P19490). Put plainly: NVS_LGIC_rAMPA: NovaScreen (NVS) Ligand-Gated Ion Channel Assay for rat Glutamate, AMPA Site (AMPA) (AID 2283324). The essentials: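 Screening at 25 uM in duplicate preceded concentration series reaching 50 uM for qualifying compounds. Radioligand displacement on rat forebrain membranes, 1 h, filter-based scintillation readout; reduced binding relative to DMSO.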

Assay [4] has as its target Glutamate receptor ionotropic, kainate 1 (Rattus norvegicus) (UniProt P22756). Kind of assay: NVS_IC_rKAR: NovaScreen (NVS) Ion Channel Assay for rat Kainic Acid Receptors (KAR) (AID 2283334; active means hit-call score of the fitted dose curve at least 0.9, where 1 is the maximum; inactive means score below 0.9). The essentials:
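Rat forebrain membrane preparation incubated 1 h with radioligand and test chemical; bound signal read by filtration and scintillation. Single-concentration screen at 25 uM, then concentration series to 50 uM maximum.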

In assay [5] the target is rat Neonicotinoid receptor (NNR), Chrna7 (gene 25302) (UniProt Q05941). Put plainly: NVS_LGIC_rNNR_BungSens: NovaScreen (NVS) Ligand-Gated Ion Channel Assay for rat Neonicotinoid receptor (NNR) (AID 2283315). The method, boiled down:
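Rat cortical membrane preparation incubated 2.5 h with tritiated or iodinated radioligand and test chemical. Bound radioactivity was filtered and counted by scintillation, and displacement was analysed against DMSO.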

Assay [6] has as its target bovine Gamma-Aminobutyric Acid Type A Receptor BDZ, alpha 5 site (GABARa5), GABRA5 (gene 523515) (UniProt Q08E50). Put plainly: NVS_LGIC_bGABARa5: NovaScreen (NVS) Ligand-Gated Ion Channel Assay for bovine Gamma-Aminobutyric Acid Type A Receptor BDZ, alpha 5 site (GABARa5) (AID 2283323). The method, boiled down: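 Tested first in duplicate at a single 25 uM, with hits re-run in concentration series to a 50 uM maximum. Bovine hippocampal membranes; specific radioligand displacement measured by filter scintillation counting 1 hr post-dose.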

A short description of assay [7]: NVS_IC_rCaDHPRCh_L: NovaScreen (NVS) Ion Channel Assay for rat Calcium Channel, Type L, Dihydropyridine Site (CaDHPRCh_L) (AID 2283320). The method, boiled down: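 Rat cortex membrane preparation; dihydropyridine-site radioligand displacement read 1 h post-dose by filtration and scintillation. Primary single-point screen 25 uM in duplicate, then concentration series to 50 uM maximum; DMSO as negative control.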

Assay [8] concerns the target human Serotonin, 5-Hydroxytryptamine Receptor 3 (5HT3), HTR3A (gene 3359) (UniProt P46098). Put plainly: NVS_LGIC_h5HT3: NovaScreen (NVS) Ligand-Gated Ion Channel Assay for human Serotonin, 5-Hydroxytryptamine Receptor 3 (5HT3) (AID 2283325). The method, boiled down: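 Initially tested at 25 uM in duplicate, then up to 50 uM in concentration-response for actives, compounds competed with a radioligand for HEK293-derived human 5-HT3 receptor. Bound counts were measured by filtration and scintillation at 1 h; loss of signal versus DMSO.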

In assay [9] the target is Voltage-gated inwardly rectifying potassium channel KCNH2 (Homo sapiens) (UniProt Q12809). Put plainly: NVS_IC_hKhERGCh: NovaScreen (NVS) Ion Channel Assay for human Potassium Channel ERG (KhERGCh) (AID 2283333). The essentials: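 Membranes from CHO cells expressing human ERG; displacement of radioligand measured by filtration and scintillation after 0.75 h. Single-concentration duplicate screen at 25 uM, then concentration-response for actives; DMSO baseline.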
Sequence of Voltage-gated inwardly rectifying potassium channel KCNH2 (Homo sapiens) (Q12809 whole entry, looked up): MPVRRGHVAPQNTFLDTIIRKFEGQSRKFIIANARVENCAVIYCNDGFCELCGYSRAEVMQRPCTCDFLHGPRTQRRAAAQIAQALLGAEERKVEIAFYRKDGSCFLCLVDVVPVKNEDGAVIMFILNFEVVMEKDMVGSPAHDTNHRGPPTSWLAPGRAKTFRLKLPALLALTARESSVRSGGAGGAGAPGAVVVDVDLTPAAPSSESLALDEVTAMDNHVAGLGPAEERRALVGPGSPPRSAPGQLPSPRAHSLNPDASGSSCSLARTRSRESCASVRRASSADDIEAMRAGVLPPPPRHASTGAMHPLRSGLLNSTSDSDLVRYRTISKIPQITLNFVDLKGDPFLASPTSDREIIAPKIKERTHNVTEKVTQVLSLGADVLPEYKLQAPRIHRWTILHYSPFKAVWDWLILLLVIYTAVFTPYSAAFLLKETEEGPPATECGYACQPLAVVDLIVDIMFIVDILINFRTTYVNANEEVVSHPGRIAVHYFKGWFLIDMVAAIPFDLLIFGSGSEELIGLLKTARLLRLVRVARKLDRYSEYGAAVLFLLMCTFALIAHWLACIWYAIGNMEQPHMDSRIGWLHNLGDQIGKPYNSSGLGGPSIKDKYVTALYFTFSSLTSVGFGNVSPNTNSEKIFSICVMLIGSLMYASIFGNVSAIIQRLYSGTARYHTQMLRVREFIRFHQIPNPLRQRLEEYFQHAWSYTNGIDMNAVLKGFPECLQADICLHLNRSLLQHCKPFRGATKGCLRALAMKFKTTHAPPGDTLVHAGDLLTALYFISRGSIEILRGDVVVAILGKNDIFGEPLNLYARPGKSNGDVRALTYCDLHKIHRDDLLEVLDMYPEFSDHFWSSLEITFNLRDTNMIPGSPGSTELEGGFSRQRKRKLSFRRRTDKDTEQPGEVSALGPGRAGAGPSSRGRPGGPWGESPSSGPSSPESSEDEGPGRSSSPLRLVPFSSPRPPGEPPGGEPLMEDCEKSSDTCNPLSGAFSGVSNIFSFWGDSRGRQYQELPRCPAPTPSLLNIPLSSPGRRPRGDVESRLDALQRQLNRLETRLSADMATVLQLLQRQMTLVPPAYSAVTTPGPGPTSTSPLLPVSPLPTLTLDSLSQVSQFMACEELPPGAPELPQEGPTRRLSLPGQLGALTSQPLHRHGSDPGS

In assay [10] the target is rat Vasopressin 1 Receptor (V1), Avpr1a (gene 25107) (UniProt P30560). Kind of assay: NVS_GPCR_rV1: NovaScreen (NVS) G Protein-Coupled Receptor Assay for rat Vasopressin 1 Receptor (V1) (AID 2283316). The essentials:
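Concentration-response up to 50 uM for chemicals passing a threshold such as 30% inhibition in an initial duplicate 25 uM screen. Displacement of radioligand from rat liver membranes measured after 1.5 h by filtration and scintillation.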

Assay [11] has as its target rat Thyrotropin Releasing Hormone Receptor (TRH), Trhr (gene 25570) (UniProt Q01717). Kind of assay: NVS_GPCR_rTRH: NovaScreen (NVS) G Protein-Coupled Receptor Assay for rat Thyrotropin Releasing Hormone Receptor (TRH) (AID 2283329).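 Further: hit means lower bound tracer signal versus DMSO baseline.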 The method, boiled down: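 Rat forebrain membranes; radioligand displacement at TRH receptor by filter-based scintillation counting, read 4 h after dosing. Duplicate single-point screen at 25 uM, actives rerun in concentration series; loss of signal relative to DMSO.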

Assay [12] deals with rat Glutamate, NMDA Agonist Site (GluNMDA), Grin1 (gene 24408) (UniProt P35439). Kind of assay: NVS_LGIC_rGluNMDA_Agonist: NovaScreen (NVS) Ligand-Gated Ion Channel Assay for rat Glutamate, NMDA Agonist Site (GluNMDA) (AID 2283327). The method, boiled down: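 Radioligand displacement at the agonist site on rat forebrain membrane preparations, read by filter scintillation after 1 h. Chemicals were first run at 25 uM in duplicate; those passing threshold were titrated to a 50 uM maximum.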

Assay [13] has as its target human Constitutive Androstane Receptor (CAR), NR1I3 (gene 9970) (UniProt Q14994). Put plainly: NVS_NR_hCAR_Agonist: NovaScreen (NVS) Nuclear Receptor Binding Assay for human Constitutive Androstane Receptor Agonism (CAR) (AID 2283328). The essentials: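 Actives from a 25 uM duplicate screen were retested in singleton concentration series to 50 uM max. Biochemical TR-FRET assay on extracted CAR protein measured 1 h post-dose, with signal increase over DMSO control.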

Sequence of human Serotonin, 5-Hydroxytryptamine Receptor 3 (5HT3), HTR3A (gene 3359) (P46098 whole entry, looked up): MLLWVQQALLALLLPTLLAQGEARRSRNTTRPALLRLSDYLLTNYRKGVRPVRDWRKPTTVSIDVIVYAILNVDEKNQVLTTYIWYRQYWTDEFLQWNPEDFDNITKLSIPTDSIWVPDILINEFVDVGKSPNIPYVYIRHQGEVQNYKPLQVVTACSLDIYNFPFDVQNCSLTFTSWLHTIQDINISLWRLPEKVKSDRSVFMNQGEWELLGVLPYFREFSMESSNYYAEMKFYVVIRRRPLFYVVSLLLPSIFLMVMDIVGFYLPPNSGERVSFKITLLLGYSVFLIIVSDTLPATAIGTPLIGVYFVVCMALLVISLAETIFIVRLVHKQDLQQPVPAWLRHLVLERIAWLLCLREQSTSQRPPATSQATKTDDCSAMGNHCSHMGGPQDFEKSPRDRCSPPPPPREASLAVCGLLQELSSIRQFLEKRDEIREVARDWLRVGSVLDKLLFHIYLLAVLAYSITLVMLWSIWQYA
Sequence of rat Glutamate, AMPA Site (AMPA), Gria1 (gene 50592) (P19490 whole entry, looked up): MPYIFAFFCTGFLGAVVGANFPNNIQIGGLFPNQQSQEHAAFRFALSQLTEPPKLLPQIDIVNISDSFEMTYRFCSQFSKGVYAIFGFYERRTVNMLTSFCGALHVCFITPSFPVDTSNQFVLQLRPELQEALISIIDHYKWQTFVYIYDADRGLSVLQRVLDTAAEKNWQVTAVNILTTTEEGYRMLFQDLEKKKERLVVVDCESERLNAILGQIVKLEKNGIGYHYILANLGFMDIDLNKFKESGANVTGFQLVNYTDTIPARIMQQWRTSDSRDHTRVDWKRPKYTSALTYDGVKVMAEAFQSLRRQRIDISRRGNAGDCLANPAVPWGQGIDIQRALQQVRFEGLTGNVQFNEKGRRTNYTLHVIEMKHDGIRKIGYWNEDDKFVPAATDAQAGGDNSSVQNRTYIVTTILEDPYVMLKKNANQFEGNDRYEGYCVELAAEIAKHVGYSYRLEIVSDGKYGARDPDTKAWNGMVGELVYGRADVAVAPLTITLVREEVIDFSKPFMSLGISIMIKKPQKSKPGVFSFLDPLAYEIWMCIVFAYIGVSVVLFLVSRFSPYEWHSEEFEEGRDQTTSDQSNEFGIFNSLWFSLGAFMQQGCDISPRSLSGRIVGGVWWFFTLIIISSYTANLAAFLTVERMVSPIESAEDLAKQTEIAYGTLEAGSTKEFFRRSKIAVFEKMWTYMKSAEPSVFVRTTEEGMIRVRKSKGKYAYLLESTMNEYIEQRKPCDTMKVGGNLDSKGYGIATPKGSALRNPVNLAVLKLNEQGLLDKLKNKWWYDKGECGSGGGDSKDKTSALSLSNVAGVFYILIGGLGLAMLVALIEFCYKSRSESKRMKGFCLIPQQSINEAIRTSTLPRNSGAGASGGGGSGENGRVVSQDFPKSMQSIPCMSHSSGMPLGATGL
Sequence of rat Opioid Receptor, Non-selective Binding, Oprm1 (gene 25601) (P33535 whole entry, looked up): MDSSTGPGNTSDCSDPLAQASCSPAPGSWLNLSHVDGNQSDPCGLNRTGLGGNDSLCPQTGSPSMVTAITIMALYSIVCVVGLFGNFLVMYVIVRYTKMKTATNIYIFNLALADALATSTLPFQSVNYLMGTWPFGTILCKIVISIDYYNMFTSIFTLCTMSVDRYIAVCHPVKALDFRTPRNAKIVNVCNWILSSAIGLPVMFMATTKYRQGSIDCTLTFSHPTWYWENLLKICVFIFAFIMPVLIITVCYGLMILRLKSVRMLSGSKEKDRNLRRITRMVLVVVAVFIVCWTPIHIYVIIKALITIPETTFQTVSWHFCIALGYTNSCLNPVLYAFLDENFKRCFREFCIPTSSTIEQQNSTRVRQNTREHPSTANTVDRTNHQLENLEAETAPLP
Sequence of rat Neonicotinoid receptor (NNR), Chrna7 (gene 25302) (Q05941 whole entry, looked up): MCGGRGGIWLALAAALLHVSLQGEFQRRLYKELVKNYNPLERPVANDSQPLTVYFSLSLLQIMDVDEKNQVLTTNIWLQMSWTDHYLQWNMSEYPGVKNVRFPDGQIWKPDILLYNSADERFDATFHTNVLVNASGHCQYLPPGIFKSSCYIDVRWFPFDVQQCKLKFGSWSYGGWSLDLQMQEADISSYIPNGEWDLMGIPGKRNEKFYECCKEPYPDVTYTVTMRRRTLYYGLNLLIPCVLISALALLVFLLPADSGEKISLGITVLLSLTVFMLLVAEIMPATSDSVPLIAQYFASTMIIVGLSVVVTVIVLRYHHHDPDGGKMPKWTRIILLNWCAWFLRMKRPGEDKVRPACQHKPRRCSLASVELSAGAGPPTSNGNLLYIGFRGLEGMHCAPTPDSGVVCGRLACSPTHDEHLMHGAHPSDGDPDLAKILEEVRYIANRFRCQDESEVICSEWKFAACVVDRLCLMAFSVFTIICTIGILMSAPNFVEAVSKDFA
Sequence of rat Thyrotropin Releasing Hormone Receptor (TRH), Trhr (gene 25570) (Q01717 whole entry, looked up): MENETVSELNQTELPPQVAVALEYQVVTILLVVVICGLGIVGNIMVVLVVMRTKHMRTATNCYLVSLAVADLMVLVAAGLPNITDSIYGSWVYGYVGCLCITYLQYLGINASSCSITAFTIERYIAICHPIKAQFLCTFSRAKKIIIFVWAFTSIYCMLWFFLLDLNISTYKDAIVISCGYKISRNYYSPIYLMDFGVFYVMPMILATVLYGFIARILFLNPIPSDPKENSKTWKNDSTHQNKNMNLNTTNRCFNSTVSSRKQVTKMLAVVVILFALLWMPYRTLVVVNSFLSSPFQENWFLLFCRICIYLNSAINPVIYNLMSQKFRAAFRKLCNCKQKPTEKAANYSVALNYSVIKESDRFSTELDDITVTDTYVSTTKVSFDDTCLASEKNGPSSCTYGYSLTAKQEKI
Sequence of bovine Gamma-Aminobutyric Acid Type A Receptor BDZ, alpha 5 site (GABARa5), GABRA5 (gene 523515) (Q08E50 whole entry, looked up): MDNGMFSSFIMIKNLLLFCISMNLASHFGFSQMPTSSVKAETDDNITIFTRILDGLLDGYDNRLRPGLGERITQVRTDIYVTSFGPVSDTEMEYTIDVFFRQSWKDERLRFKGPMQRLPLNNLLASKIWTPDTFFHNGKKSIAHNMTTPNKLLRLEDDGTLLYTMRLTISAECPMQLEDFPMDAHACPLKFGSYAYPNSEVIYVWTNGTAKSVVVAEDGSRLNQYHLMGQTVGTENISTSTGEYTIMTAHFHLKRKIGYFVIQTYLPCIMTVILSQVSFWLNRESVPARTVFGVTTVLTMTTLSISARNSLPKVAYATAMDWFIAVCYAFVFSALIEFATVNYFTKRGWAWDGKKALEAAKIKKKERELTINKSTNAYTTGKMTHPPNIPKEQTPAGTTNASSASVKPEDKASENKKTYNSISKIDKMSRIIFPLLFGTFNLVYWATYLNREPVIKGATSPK
Sequence of rat Vasopressin 1 Receptor (V1), Avpr1a (gene 25107) (P30560 whole entry, looked up): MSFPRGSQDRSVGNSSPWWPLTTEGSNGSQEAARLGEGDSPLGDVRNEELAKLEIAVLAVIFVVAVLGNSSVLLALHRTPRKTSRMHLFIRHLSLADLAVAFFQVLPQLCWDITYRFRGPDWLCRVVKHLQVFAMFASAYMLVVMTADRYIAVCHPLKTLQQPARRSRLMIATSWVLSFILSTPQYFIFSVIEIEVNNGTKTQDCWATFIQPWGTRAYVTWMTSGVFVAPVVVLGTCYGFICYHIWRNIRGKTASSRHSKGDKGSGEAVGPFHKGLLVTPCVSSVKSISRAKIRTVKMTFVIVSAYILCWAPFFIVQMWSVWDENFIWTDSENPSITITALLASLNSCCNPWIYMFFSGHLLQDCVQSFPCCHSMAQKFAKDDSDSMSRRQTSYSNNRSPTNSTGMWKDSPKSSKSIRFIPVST

By AC50 is commonly meant the concentration at which the activity in the assay is half-maximal. Consider `O=C(N[C@@H](Cc1ccccc1)[C@@H](O)C(=O)N1C[C@@H](O)[C@@H](O)C1)c1cc2cc(Cl)ccc2[nH]1`, for which the AC50 in assay [1] is 25 µM (active). Moreover, the result in [2] was inactive.
Regarding `CCCCCCCC=O`, the call in [3] and in assay [4] was inactive.
Regarding `CCOC(=O)C(C)(C)Oc1ccc(Cl)cc1`, the result in assay [5] was inactive.
In the case of `COCCOC[C@H](CC1(C(=O)NC2CCC(C(=O)O)CC2)CCCC1)C(=O)Oc1ccc2c(c1)CCC2` (stereo partly drawn), the outcome in assay [1] and in [3] was inactive.
For `CCCCc1ccc2c(n1)[C@@H](c1ccc(OC)cc1C[C@H](C)C(=O)O)[C@H](C(=O)O)[C@H]2c1ccc2c(c1)OCO2`, the AC50 in [6] is 27.5 µM (active).
For the molecule `Cc1cc(NC(=O)C(=O)O)cc(C)c1Oc1ccc(O)c2c1CCC2`, the result in assay [1] and in assay [3] was inactive.
With `COc1cc(-c2nc(NC(=O)c3cc4cc(C)cc(C)c4n3CC(=O)O)sc2CCC2CCCCC2)c(OC)cc1Cl`, the AC50 in assay [7] was 6.08 µM (active).
For `CNCc1cc(F)ccc1Oc1ccc(Cl)c(Cl)c1`, the concentration at half-maximal activity (AC50) in assay [5] is 28.5 µM (active). In addition, the molecule was called inactive in assay [8].
For the molecule `CCc1c(C(=O)NN2CCCCC2)nn(-c2ccc(Cl)cc2Cl)c1-c1ccc(Br)cc1`, the result in assay [7] and in assay [2] was inactive.
Regarding `CCCCCCCCCCCCCCCC`, the outcome in [8] was inactive.
For the molecule `CN1CCN(Cc2cc(-c3ccc4[nH]c(=O)oc4c3)co2)[C@@H](c2ccc(F)cc2)C1`, the values for the AC50 in assay [7] and in assay [2] were 15 µM (active) and 5.34 µM (active), respectively. The molecule was classed as inactive in assay [9].
For the molecule `FC(F)(F)C(F)(F)C(F)(F)C(F)(F)C(F)(F)C(F)(F)CCI`, in assay [7], the result was inactive.
In the case of `COc1ccc(S(=O)(=O)N2C(=O)[C@@](c3ccccc3OC)(N3C[C@H](O)C[C@H]3C(=O)N(C)C)c3cc(Cl)ccc32)c(OC)c1`, the molecule was classed as inactive in assay [10]. The values for the AC50 in assay [11] and in assay [2] were 10.4 µM (active) and 3.53 µM (active), respectively.
For the molecule `Oc1ccc2c(c1)OC[C@@H](N1CCC(O)(c3ccc(F)cc3)CC1)[C@H]2O`, the outcome in assay [1], in assay [8], in assay [12], in [13] and in [2] was inactive.
